# Laboratory results published in publication PMC7862700, “An all-to-all approach to the identification of sequence-specific readers for epigenetic DNA modifications on cytosine”.
# What was measured:
# Assay in all cases: DAPPL (digital affinity profiling via proximity ligation, sequencing); 10 mM Tris-HCl pH 7.5, 50 mM NaCl, 1 mM DTT, 4% glycerol, room temperature, 30 min; GST-TFs on glutathione beads, 16-mer random dsDNA library, 0.1% formaldehyde crosslink after washing; high values mean tight binding
# Settings in all cases: protein: recombinant; tags: N-terminal GST; dsDNA, one strand shown
# ETV1 = ETV1 (Homo sapiens, UniProt P50549 1-477)
# Sequence of ETV1 (P50549 whole entry, the tested form may be a part): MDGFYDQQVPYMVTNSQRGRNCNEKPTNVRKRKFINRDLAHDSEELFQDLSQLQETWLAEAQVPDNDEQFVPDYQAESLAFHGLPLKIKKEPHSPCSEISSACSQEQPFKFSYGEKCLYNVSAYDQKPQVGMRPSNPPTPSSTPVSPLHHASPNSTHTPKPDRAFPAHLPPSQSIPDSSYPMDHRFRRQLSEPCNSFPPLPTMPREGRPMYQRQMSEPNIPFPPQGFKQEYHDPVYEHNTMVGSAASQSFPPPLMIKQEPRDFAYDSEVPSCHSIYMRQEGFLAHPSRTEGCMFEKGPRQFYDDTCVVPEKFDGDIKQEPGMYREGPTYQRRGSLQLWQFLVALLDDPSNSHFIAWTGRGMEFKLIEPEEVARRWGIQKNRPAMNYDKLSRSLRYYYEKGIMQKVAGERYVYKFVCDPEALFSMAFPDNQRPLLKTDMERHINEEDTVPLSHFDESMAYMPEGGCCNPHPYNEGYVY
# Outline: (§1)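 Pools of DNA-barcoded human transcription factors, expressed in yeast as GST fusions on glutathione beads and combined with a tag-only sample, were incubated with 200 nmole of a 16-mer random double-stranded DNA library. Incubation took 30 min at room temperature in Tris/NaCl/DTT/glycerol buffer and was followed by washing, 0.1% formaldehyde crosslinking, proximity ligation (BsaI/T4 ligase, 1 h, 37 °C), PCR amplification and sequencing on an Illumina NextSeq500. Binding signal is the ratio of a hexamer's read frequency for a factor to its frequency for the tag-only sample.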
# ERF = molecular target: T1, ERF (Homo sapiens, UniProt P50548 1-548)
# T1 sequence: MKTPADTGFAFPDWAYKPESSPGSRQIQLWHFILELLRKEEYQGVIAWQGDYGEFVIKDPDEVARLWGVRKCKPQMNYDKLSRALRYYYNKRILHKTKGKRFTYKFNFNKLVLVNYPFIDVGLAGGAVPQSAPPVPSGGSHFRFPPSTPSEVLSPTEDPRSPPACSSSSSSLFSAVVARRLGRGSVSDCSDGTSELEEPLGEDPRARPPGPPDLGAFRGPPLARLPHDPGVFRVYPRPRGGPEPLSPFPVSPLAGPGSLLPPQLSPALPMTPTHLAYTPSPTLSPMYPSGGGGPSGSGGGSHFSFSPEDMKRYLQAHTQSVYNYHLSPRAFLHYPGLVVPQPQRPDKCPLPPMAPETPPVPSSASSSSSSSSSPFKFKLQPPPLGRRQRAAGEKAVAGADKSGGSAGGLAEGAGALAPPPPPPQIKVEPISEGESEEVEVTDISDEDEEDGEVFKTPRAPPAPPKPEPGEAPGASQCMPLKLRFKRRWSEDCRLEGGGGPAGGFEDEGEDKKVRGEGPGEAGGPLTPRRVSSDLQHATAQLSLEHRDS
# Outline: as §1
# ETV3L = molecular target: T2, ETV3L (Homo sapiens, UniProt Q6ZN32 1-361)
# T2 sequence: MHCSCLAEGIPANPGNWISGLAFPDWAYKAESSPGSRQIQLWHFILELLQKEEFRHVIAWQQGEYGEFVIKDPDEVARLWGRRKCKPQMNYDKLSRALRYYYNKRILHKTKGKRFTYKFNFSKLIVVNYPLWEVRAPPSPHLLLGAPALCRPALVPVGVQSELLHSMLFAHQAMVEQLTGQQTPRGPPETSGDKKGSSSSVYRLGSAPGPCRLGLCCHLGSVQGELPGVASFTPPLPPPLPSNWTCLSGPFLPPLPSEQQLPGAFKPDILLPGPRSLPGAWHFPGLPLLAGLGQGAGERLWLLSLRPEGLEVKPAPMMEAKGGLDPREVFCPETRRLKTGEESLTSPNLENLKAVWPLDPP
# Outline: as §1
# ETS2 = molecular target: T3, ETS2 (Homo sapiens, UniProt P15036 1-469)
# T3 sequence: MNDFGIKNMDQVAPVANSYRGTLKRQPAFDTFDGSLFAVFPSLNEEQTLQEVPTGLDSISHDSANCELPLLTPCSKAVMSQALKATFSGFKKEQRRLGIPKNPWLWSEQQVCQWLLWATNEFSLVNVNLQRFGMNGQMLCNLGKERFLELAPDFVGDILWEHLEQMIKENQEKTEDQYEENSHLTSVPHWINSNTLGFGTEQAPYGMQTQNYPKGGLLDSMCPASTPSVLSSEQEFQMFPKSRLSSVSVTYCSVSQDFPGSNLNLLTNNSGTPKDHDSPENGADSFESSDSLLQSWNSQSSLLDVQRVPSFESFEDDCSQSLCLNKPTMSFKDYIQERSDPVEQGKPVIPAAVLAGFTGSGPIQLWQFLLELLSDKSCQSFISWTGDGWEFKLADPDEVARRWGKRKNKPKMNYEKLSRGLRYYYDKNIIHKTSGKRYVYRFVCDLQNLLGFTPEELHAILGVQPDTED
# Outline: as §1
# SPDEF = molecular target: T4, SPDEF (Homo sapiens, UniProt O95238 1-335)
# T4 sequence: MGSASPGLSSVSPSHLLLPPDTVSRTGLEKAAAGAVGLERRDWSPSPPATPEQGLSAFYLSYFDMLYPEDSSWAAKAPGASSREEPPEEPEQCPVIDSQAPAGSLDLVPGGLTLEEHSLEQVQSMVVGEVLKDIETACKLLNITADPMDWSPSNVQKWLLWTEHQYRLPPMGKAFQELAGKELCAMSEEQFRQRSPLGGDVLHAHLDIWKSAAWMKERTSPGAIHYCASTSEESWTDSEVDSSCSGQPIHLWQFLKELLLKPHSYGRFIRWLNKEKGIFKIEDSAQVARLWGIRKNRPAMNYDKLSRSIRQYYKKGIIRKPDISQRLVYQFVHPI
# Outline: as §1
# ETV7 = molecular target: T5, ETV7 (Homo sapiens, UniProt Q9Y603 1-341)
# T5 sequence: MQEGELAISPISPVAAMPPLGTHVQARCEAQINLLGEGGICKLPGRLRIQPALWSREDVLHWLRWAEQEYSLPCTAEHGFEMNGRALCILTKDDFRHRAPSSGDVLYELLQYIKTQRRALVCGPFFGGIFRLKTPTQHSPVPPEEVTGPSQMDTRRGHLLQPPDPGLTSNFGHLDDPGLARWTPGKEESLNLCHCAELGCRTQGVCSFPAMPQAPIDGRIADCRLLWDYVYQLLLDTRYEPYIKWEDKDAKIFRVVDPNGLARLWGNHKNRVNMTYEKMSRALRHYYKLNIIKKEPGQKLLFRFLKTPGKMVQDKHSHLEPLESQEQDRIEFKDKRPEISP
# Outline: as §1
# ELF5 = molecular target: T6, ELF5 (Homo sapiens, UniProt Q9UKW6-2 1-255)
# T6 sequence: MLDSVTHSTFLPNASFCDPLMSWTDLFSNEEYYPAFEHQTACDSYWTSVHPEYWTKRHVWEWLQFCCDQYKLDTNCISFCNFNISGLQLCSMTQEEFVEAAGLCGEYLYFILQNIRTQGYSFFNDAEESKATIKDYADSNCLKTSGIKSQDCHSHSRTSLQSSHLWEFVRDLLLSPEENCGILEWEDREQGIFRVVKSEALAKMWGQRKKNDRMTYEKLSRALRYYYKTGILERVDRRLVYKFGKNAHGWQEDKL
# Outline: as §1
# ETV3 = molecular target: T7, ETV3 (Homo sapiens, UniProt P41162-2 1-143)
# T7 sequence: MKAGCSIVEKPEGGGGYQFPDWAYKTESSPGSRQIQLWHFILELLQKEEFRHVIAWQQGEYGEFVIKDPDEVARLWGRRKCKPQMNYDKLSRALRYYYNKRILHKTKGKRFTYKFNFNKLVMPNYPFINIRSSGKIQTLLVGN
# Outline: as §1
# ETV6 = ETV6 (Homo sapiens, UniProt P41212 1-452)
# Sequence of ETV6 (P41212 whole entry): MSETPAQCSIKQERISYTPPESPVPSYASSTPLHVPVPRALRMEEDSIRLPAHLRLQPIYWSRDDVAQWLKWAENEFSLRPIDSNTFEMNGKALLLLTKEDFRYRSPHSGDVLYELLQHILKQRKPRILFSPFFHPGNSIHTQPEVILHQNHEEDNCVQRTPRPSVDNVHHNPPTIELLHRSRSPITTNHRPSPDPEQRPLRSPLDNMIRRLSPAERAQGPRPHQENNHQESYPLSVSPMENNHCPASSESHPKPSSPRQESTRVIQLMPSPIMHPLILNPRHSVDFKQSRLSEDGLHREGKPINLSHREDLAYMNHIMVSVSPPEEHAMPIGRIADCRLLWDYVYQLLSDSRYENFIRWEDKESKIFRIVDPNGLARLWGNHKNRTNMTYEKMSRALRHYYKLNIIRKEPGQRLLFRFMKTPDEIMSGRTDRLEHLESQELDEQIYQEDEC
# Outline: as §1
sequence,measurement,setting,value
AATTCA,binding signal,ETV1,"1.23 fold enrichment (6-mer frequency, TF over GST control)"
same,binding signal,ERF,"1.22 fold enrichment (6-mer frequency, TF over GST control)"
same,binding signal,ETV3L,"1.35 fold enrichment (6-mer frequency, TF over GST control)"
same,binding signal,ETS2,"1.39 fold enrichment (6-mer frequency, TF over GST control)"
same,binding signal,SPDEF,"1.24 fold enrichment (6-mer frequency, TF over GST control)"
same,binding signal,ETV7,"1.28 fold enrichment (6-mer frequency, TF over GST control)"
same,binding signal,ELF5,"1.3 fold enrichment (6-mer frequency, TF over GST control)"
same,binding signal,ETV3,"1.31 fold enrichment (6-mer frequency, TF over GST control)"
same,binding signal,ETV6,"1.23 fold enrichment (6-mer frequency, TF over GST control)"
